Measurements: the supplement of paper PMC11577813, “Eurasian spruce bark beetle detects lanierone using a highly expressed specialist odorant receptor, present in several functional sensillum types” (BMC Biology, 2024)
± gives the standard deviation of the averaged measurements.

tested on: (4S)-cis-verbenol A-neuron OSN class; assay: net action potential response of A-neuron (blank-subtracted) (spikes/s (Hz)); higher = stronger excitation; conditions: 10 µg on filter paper; neuron: A neuron (large spike amplitude)
Method: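 Single sensillum recordings from antennal olfactory sensilla of live adult Ips typographus. Each compound was 10 µg in paraffin oil on filter paper, delivered as a 0.5 s puff. Net response = spikes in the first 0.5 s of response minus the 0.5 s pre-stimulus count, doubled to give Hz, with blank response subtracted. Values are for the large-spike A-neuron class of each of seven sensillum types that co-house the lanierone B-neuron; N = 1-4 sensilla, averaged.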

Row | SMILES | net action potential response
1 | CC[C@H]1O[C@]2(C)CCC[C@H]1O2 (racemic) [(±)-exo-Brevicomin] | -3.33 ± 4.2
2 | CCc1ccc(O)c(OC)c1 [4-Ethylguaiacol] | 2 ± 6
3 | CC1=CCC(=C(C)C)CC1 [Terpinolene] | 0 ± 3.5
4 | CCC/C=C/CO | 2 ± 4
5 | CCC(C)CO (racemic) [(±)-2-Methyl-1-butanol] | -1.33 ± 4.2
6 | CC(C)CCO [3-Methyl-1-butanol] | 6 ± 7.2
7 | C=CCc1ccc(OC)c(OC)c1 [Eugenol methyl ether] | -0.667 ± 8.1
8 | C[C@]12CCC[C@](C)(OC1)O2 (racemic) [(±)-Frontalin] | -2 ± 4
9 | CC1=CC(=O)[C@@H]2C[C@H]1C2(C)C [(-)-Verbenone] | 24.7 ± 25
10 | C=C1CCC2(C(C)C)CC12 (racemic) [(±)-Sabinene] | -4 ± 7.2
11 | CC1=CCC2CC1C2(C)C (stereo not drawn) [(-)-α-Pinene] | -2.67 ± 3.1
12 | C=CC(=C)CCC=C(C)C [Myrcene] | 2 ± 4
13 | CC(C)=CCC/C(C)=C/C=O [Citral (E/Z mix)] | 0 ± 3.5
14 | COc1ccc(C)cc1 [4-Methyl anisole] | 4.67 ± 4.6
